These results are taken from ChEMBL document CHEMBL1157539, “Thousands of chemical starting points for antimalarial lead identification” (Nature, 2010).

Holding throughout (assay type): functional
The subject of test [1] is Plasmodium falciparum. Description: GSK_TCMDC: Inhibition of Plasmodium falciparum 3D7 in whole red blood cells, using parasite LDH activity as an index of growth. Test compounds present at 2uM.
The test system of test [2] is Plasmodium falciparum. Description: GSK_TCMDC: Inhibition of Plasmodium falciparum Dd2 in whole red blood cells, using parasite LDH activity as an index of growth. Test compounds present at 2uM.
For a further test, the system named is HepG2. Description: GSK_TCMDC: Percent inhibition of human HepG2 cell line. Test compounds present at 10uM.

Structures are written as SMILES.

As usually defined, the Inhibition is the drop in the measured response relative to a control, in per cent. As for `Cc1cc(C2CCN(CCCCNC(=O)c3ccc(NC(=O)c4ccc(Cl)cc4)cc3)CC2)c(C)cc1OC(C)C.Cl`, the Inhibition worked out at 100% in the test with Plasmodium falciparum [1], 92% with Plasmodium falciparum [2] and 22% with HepG2.

Take `O=C(O)C(F)(F)F.OC1CCCN(Cc2ccc(-c3ccc(-c4nc5cc(F)ccc5[nH]4)cc3)cc2)C1` (stereo not given): the values for the Inhibition in the test on Plasmodium falciparum [1], with Plasmodium falciparum [2] and in the test with HepG2 were 100%, 79% and 55%, respectively.

Regarding `CC(C)=CC1C(C(=O)n2c(=N)[nH]c3ccccc32)C1(C)C` (stereo not given), the Inhibition worked out at 99% with Plasmodium falciparum [1], 3% in the test with Plasmodium falciparum [2] and 16% in the test on HepG2.

With `Cc1cc2nc(-c3ccc(C(=O)NCCCc4ccccc4)cc3)[nH]c2cc1C`, the Inhibition in the test with Plasmodium falciparum [1] came out at 91%; with Plasmodium falciparum [2], 5%; in the test on HepG2, 7%.

With `Cc1ccc(CON2C(N)=NC(N)=NC2(C)C)c(Cl)c1.Cc1ccc(CON2C(N)=NC(N)=NC2(C)C)cc1Cl`, the Inhibition with Plasmodium falciparum [1] is given as 91%; in the test with Plasmodium falciparum [2] it was 96%; in the test with HepG2, 67%.

As for `CCN(CCCN1CCCCC1)c1cc(C)nc(Nc2ccc(Cl)cc2)n1.Cl`, the Inhibition with Plasmodium falciparum [1] stood at 100%; in the test with Plasmodium falciparum [2] it was 82%; in the test with HepG2, 23%.

As to `Cc1cccc2nc(-c3cccc(-c4ccc(NC(=O)c5ccncc5)cc4)c3)[nH]c12`, the Inhibition turned out to be 98% in the test with Plasmodium falciparum [1], 74% in the test with Plasmodium falciparum [2] and 34% in the test on HepG2.

As to `CN1CCN(CCCNCc2cccc(Nc3nccc(Nc4ccc(Oc5ccccc5)cc4)n3)c2)CC1`, the results for the Inhibition with Plasmodium falciparum [1], with Plasmodium falciparum [2] and in the test on HepG2 were 100%, 80% and 97%, respectively.

As to `Cl.N=C(N)c1ccc(NN=Cc2ccc(Oc3ccc(C(=N)N)cc3)cc2)cc1`, the Inhibition is on record as 99% in the test on Plasmodium falciparum [1], 100% in the test on Plasmodium falciparum [2] and 18% in the test on HepG2.

As for `CC(C)CCCC(C)(C)NC[C@@H](O)[C@H](Cc1ccccc1)NC(=O)c1cc(NC(C)C)cc(N2CCCCS2(=O)=O)c1F.O=CO`, the Inhibition with Plasmodium falciparum [1] is 98%; in the test with Plasmodium falciparum [2] it was 99%; with HepG2 it was 11%.
